{
  "source": "PubChem BioAssay",
  "note": "The source made the active and inactive calls.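 The calls were made as follows: active = hit in primary screen, with calcium signal over 5 SD above buffer well mean in both duplicates; inactive = the rest.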",
  "data": [
    {"assay": "nonspecific calcium rise without TRPC4 – cell-based, HEK293 mu-opioid receptor line, counter-screen for TRPC4 activator project, confirmation (AID 449723);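 also: counter screen cells carry the mu-opioid receptor alone and lack TRPC4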; as to activation: reference of the scale not given here", "conditions": "HEK293 mu-opioid cells, Fluo-4 calcium fluorescence, at 10 µM; stronger effect = higher value", "values": [
      {"compound": "CC(C)c1ccc(NC(=S)N(C)CCc2ccccn2)cc1", "outcome": "inactive"},
      {"compound": "CCN1CCN(c2ccc(S(=O)(=O)N3CCCCC3)cc2NC(=O)COc2ccccc2)CC1", "outcome": "inactive"},
      {"compound": "COC(=O)c1ccccc1N=Nc1c(N)[nH][nH]c1=O", "outcome": "inactive"},
      {"compound": "CCc1nc(NCCc2ccccn2)c2nnn(Cc3ccccc3F)c2n1", "outcome": "inactive"},
      {"compound": "COC(=O)c1ccc(N2CCN(C)CC2)c(NC(=O)COc2ccccc2)c1", "outcome": "inactive"},
      {"compound": "CCC1(c2ccc(F)cc2)NC(=O)N(CC(=O)c2cc(C)n(C3CC3)c2C)C1=O", "note": "(stereo not given)", "activation": "13.8% (active)"},
      {"compound": "CCOC(=O)C1(CC2CCCCO2)CCN(Cc2c(C)cc(C)cc2-n2cccn2)CC1", "note": "(stereo not given)", "outcome": "inactive"},
      {"compound": "Cc1ccc(Cl)cc1NC(=O)CNCC(c1ccccc1)N(C)C", "note": "(stereo not given)", "outcome": "inactive"},
      {"compound": "CCOC(=O)C1(CCOc2ccccc2)CCN(Cc2ccc3c(c2)OCCO3)CC1", "outcome": "inactive"},
      {"compound": "CCOc1ccccc1CN1CCNC(=O)C1CC(=O)N(C)CCc1ccccn1", "note": "(stereo not given)", "outcome": "inactive"},
      {"compound": "CN(CCc1ccccn1)C(=O)CC1C(=O)NCCN1Cc1ccccc1C(F)(F)F", "note": "(stereo not given)", "outcome": "inactive"},
      {"compound": "Cc1ccc(C)c(OCCCCCn2ccnc2)c1", "outcome": "inactive"},
      {"compound": "O=C(C1CCCN(Cc2ccccc2F)C1)N1CCc2ccccc2C1", "note": "(stereo not given)", "outcome": "inactive"},
      {"compound": "CCOC(=O)C1(CCCc2ccccc2)CCN(Cc2cn(CC)nc2C)CC1", "outcome": "inactive"},
      {"compound": "NCCSc1c(-c2ccc(Cl)cc2)[nH]c2ccccc12", "activation": "19.5% (active)"},
      {"compound": "CN(C)CCCN(C(=O)c1ccc(C(=O)c2ccccc2)cc1)c1nc2ccc(F)cc2s1", "outcome": "inactive"},
      {"compound": "COc1ccc(-c2nn(-c3ccccc3)cc2CNCc2cccnc2)c(F)c1", "outcome": "inactive"},
      {"compound": "Cc1cc(Br)ccc1OCCn1ccnc1", "outcome": "inactive"},
      {"compound": "C=CCn1c(CCNC(=O)C(C)(C)C)nc2ccccc21", "outcome": "inactive"},
      {"compound": "Cc1cc(Cl)cc(C)c1OCCCCn1ccnc1", "outcome": "inactive"},
      {"compound": "Cc1sc2nc(CSc3ccccc3)nc(NCCN(C)C)c2c1C", "outcome": "inactive"},
      {"compound": "CCN1CCN(c2c(S(=O)(=O)c3ccc(C)c(C)c3)cnc3ccc(F)cc23)CC1", "outcome": "inactive"},
      {"compound": "Cc1ccc(C)c(OCCCCn2ccnc2)c1", "outcome": "inactive"},
      {"compound": "Cc1ccccc1NC(=S)NCCc1ccccn1", "outcome": "inactive"},
      {"compound": "CN(C)C(CNC(=O)Cc1cccc(C(F)(F)F)c1)c1ccco1", "note": "(stereo not given)", "outcome": "inactive"},
      {"compound": "CCOc1ccccc1CN1CCNC(=O)C1CC(=O)NCCc1ccccn1", "note": "(stereo not given)", "outcome": "inactive"},
      {"compound": "CCOc1ccc2ncc(C(=O)c3ccc(OC)cc3)c(N3CCN(CC)CC3)c2c1", "outcome": "inactive"},
      {"compound": "Cc1cc(NC(=O)CN2CCc3ccccc3C2)nc2c1c(=O)oc1ccccc12", "outcome": "inactive"},
      {"compound": "Cc1ccccc1C(=O)NNC(=S)NC(=O)c1ccccc1", "activation": "72.9% (active)"},
      {"compound": "CCOC(=O)C1CCCN(C(c2ccccn2)c2c(C)[nH]c3ccccc23)C1", "note": "(stereo not given)", "outcome": "inactive"},
      {"compound": "COc1cc(/C=C/C(=O)c2ccc3c(c2)OCO3)cc(Cl)c1O", "activation": "122% (active)"},
      {"compound": "CN(C)C(CNC(=O)/C=C/c1cccc(Cl)c1)c1ccccc1", "note": "(stereo not given)", "outcome": "inactive"},
      {"compound": "COc1ccc(C(=O)NC(=S)NNC(=O)c2c(-c3ccccc3)noc2C)cc1", "activation": "28.5% (active)"},
      {"compound": "O=S(=O)(c1ccc(Cl)cc1)N1CCN2CCCC2C1", "note": "(stereo not given)", "outcome": "inactive"},
      {"compound": "Cc1ccc(-n2cc(CNCC3CC(=O)N(C4CC4)C3)c(-c3cccc(C)c3)n2)cc1", "note": "(stereo not given)", "outcome": "inactive"},
      {"compound": "CCCCCSc1nnc2c(n1)OC(c1cccn1C)N(C(C)=O)c1ccccc1-2", "note": "(stereo not given)", "outcome": "inactive"},
      {"compound": "CCCCC(c1nnnn1CC1CCCO1)N1CCN(c2nc3ccccc3s2)CC1", "note": "(stereo not given)", "outcome": "inactive"},
      {"compound": "CCN(CCCNS(=O)(=O)c1cc(-c2cc(C)no2)ccc1C)Cc1ccccc1", "outcome": "inactive"},
      {"compound": "COc1ccc(-c2nc(CN3CCC(C(=O)NC4CCCC4)CC3)c(C)o2)cc1OC", "outcome": "inactive"},
      {"compound": "CCN(CC)CCSc1nc2ccc(OC)cc2[nH]1", "outcome": "inactive"}
    ]}
  ]
}
